From PubChem BioAssay AID651947 (Broad Institute, 2012) come the findings set out here.

Results with a measured potency or affinity are listed apart. Results filed as inconclusive are left out. Activity calls are given as the source filed them.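 How the source made its calls: active means luminescence drop in HepG2 cells whose fitted half-effect dose is at most twice the top valid dose; inconclusive means flat curve with 30 to 70% signal loss, or unreliable fit; inactive means the rest.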

The nature of this assay: cytotoxicity in HepG2 cells, dose response, cytotoxicity control, cell-based, plate reader, dry powder (AID 651947). The settings on record: HepG2 viability, ATP luminescence (CellTiter-Glo), 48 h, active compounds read low; at 26 µM unless noted.
For `c1ccc(-c2nnc(SCC3CC3)o2)cc1`, the max activity was 18.8% [at 0.38 µM] (inactive).
The result for `COc1ccc(CSc2nnc(-c3ccc(Cl)cc3)o2)nc1` reads 20.3% [at 0.8 µM] (inactive); that for `Fc1ccc(-c2nnc(SCc3ccccc3)o2)cc1`, 14.5% (inactive); that for `FC(F)(F)Oc1ccccc1CSc1nnc(-c2ccccc2)o1`, -50.7% [at 1.6 µM] (inactive).
The same measure for `c1ccc(CSc2nnc(-c3cccnc3)o2)nc1`: -43.9% (inactive).
The result for `Fc1ccccc1CSc1nnc(-c2ccccc2)o1` reads -57.5% (inactive).
Consider `FC(F)(F)Oc1cccc(-c2nnc(SCc3ccccc3)o2)c1`, for which the max activity was -17.6% [at 0.195 µM] (inactive).
The result for `Clc1cccc(CSc2nnc(-c3ccccc3)o2)c1` reads -32.2% [at 0.195 µM] (inactive); that for `c1ccc(-c2nnc(SCCC3OCCCO3)o2)cc1`, 12.9% [at 0.8 µM] (inactive).
The result for `CN(C)CCSc1nnc(-c2ccccc2)o1` reads -18.8% [at 0.195 µM] (inactive); that for `N#Cc1cccc(-c2nnc(SCc3ccccc3)o2)c1`, 15.2% (inactive).
For the compound `c1ccc(CSc2nnc(-c3ccccn3)o2)cc1`, the max activity is -20.9% [at 1.6 µM] (inactive).
The same measure for `COc1ccc(-c2nnc(SCc3ccc(Cl)cc3)o2)cc1`: -16.2% [at 0.38 µM] (inactive).
The same measure for `CN(Cc1ccccc1)c1nnc(-c2ccccc2)o1`: -28.2% (inactive); for `c1ccc(Cn2cc(CSc3nnc(-c4ccccc4)o3)nn2)cc1`: -41.8% (inactive); for `c1ccc(-c2nnc(SCCN3CCN(c4ccccc4)CC3)o2)cc1`: -48.3% [at 12 µM] (inactive).
The result for `O=C(Cc1ccccc1)C(C(=O)c1nnc(-c2ccccc2)o1)c1ccccc1` (stereo not given) reads -29.7% (inactive).
As to `O=S(Cc1ccccc1)c1nnc(-c2ccccc2)o1` (stereo not given), the max activity is -53.1% (inactive).
`CSc1nnc(-c2ccccc2)o1`: the max activity was -44.9% [at 60 µM] (inactive).
The same measure for `c1ccc(CSc2nnc(-c3ccncc3)o2)nc1`: -29.6% [at 6 µM] (inactive); for `Cc1cccc(CSc2nnc(-c3ccc(Cl)cc3)o2)n1`: 26% [at 0.38 µM] (inactive).
The result for `c1ccc(CSc2nnc(C3CCCCC3)o2)cc1` reads 16.5% [at 3 µM] (inactive); that for `O=S(=O)(Cc1ccccc1)c1nnc(-c2ccccc2)o1`, -24.8% (inactive); that for `CCSc1nnc(-c2ccccc2)o1`, 23.2% [at 12 µM] (inactive).
For the compound `Brc1ccc(CSc2nnc(-c3ccccc3)o2)cc1`, the max activity is 32.4% [at 6 µM] (inactive).
The same measure for `c1ccc(CSc2nnc(-c3cc4ccccc4o3)o2)cc1`: 34.2% [at 6 µM] (inactive); for `CS(=O)(=O)c1ccc(-c2nnc(SCc3ccccc3)o2)cc1`: -40.3% (inactive).
The result for `c1ccc(-c2nnc(SC3CCCCC3)o2)cc1` reads -38.4% (inactive); that for `[O-][n+]1ccccc1CSc1nnc(-c2ccccc2)o1`, -47.8% [at 1.6 µM] (inactive).
In the case of `CS(=O)(=O)c1cccc(CSc2nnc(-c3ccccc3)o2)c1`, the max activity is -12.6% [at 0.38 µM] (inactive).
Consider `Cc1ccc(CSc2nnc(-c3ccccc3)o2)cc1`, for which the max activity was 15.4% [at 3 µM] (inactive).
The result for `COCCSc1nnc(-c2ccccc2)o1` reads 27.8% [at 0.195 µM] (inactive); that for `c1ccc(CSc2nnc(C3CCCC3)o2)cc1`, -59.1% [at 6 µM] (inactive).
The result for `COc1ccc(-c2nnc(SCc3ccccc3)o2)cc1` reads -23.7% [at 6 µM] (inactive).
Take `N#Cc1ccc(-c2nnc(SCc3ccccc3)o2)cc1`: the max activity was 15.9% [at 1.6 µM] (inactive).
